Consider 27 molecules from PubChem BioAssay (EPA / NIEHS).

Where “and” joins values, the source holds several entries; their conditions need not be identical. Equal entries are not always repeated. Calls of active or inactive are those of the source. How the source made its calls: active means hit-call score of the fitted dose curve at least 0.9, where 1 is the maximum; inactive means score below 0.9.

Read-out in the first experiment: Transforming growth factor beta 1 (TGFb1), TGFB1 (gene 7040)
In words: BSK_BE3C_TGFb1: BioMAP Diversity Plus: BE3C Assay for Transforming growth factor beta 1 (TGFb1) Biomarker Activity (AID 2283036;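 on outcome: TGF-b1 protein level measured by ELISA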). The note with it: primary human bronchial epithelial cells; actives raise or lower the signal. In a few lines: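 Primary human lung bronchial epithelial cells; compound exposure 24 h; TGF-b1 by ELISA; bidirectional fit, DMSO baseline. Parallel SRB total-protein staining for cytotoxicity.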
For `Nc1ncc([N+](=O)[O-])s1`, the outcome was inactive.

A word on the AC50: it is the midpoint of the concentration-response curve, whichever way the signal moves. With `O=C(O)C(F)(F)C(F)(F)C(F)(F)C(F)(F)C(F)(F)C(F)(F)C(F)(F)C(F)(F)C(F)(F)C(F)(F)F`, the half-maximal activity concentration (AC50) was 8.28 µM (active).

Take `O=C(O)C(F)(F)C(F)(F)C(F)(F)C(F)(F)C(F)(F)C(F)(F)F`: the outcome was inactive.

For the molecule `NC(=O)O`, the outcome was inactive.

As to `Oc1c(I)cc(I)cc1I`, the result was inactive.

In the case of `NC(=S)Nc1ccccc1`, the outcome was inactive.

Consider `COP(=S)(OC)Oc1ccc(S(=O)(=O)N(C)C)cc1`, for which the outcome was inactive.

Turning to `COC[C@H](C)N(C(=O)CCl)c1c(C)csc1C`, the result was inactive.

`Nc1ccc(-c2ccc(N)c(Cl)c2)cc1Cl`: the result was inactive.

Read-out in another experiment: Plasminogen activator inhibitor-1 (PAI1), SERPINE1 (gene 5054)
Nature of the experiment: BSK_BE3C_PAI1: BioMAP Diversity Plus: BE3C Assay for Plasminogen activator inhibitor-1 (PAI1) Biomarker Activity (AID 2283037). The note with it: primary human bronchial epithelial cells; actives raise or lower the signal. In a few lines: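 Primary human lung bronchial epithelial cells; chemical dosing; 24 h; PAI-1 measured by ELISA; bidirectional fit referenced to DMSO as negative control.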
On to `ClCC(Cl)CCl`, for which the outcome was inactive.

Turning to `CCOP(=S)(OCC)SCSP(=S)(OCC)OCC`, the result was inactive.

As to `CC(=O)C(Cl)C(=O)N(C)C` (stereo not drawn), the result was inactive.

Take `CCOC(=O)/C=C(C)/C=C/C[C@@H](C)CCCC(C)C`: the outcome was inactive.

Take `CCOP(=S)(OCC)Oc1ccc(S(C)=O)cc1` (stereo not drawn): the result was inactive.

As to `ClC1(Cl)C2(Cl)C3(Cl)C4(Cl)C(Cl)(Cl)C5(Cl)C3(Cl)C1(Cl)C5(Cl)C24Cl` (stereo not drawn), the outcome was inactive.

On to `Cn1sc(Cl)cc1=O`, for which the outcome was inactive.

In the case of `Oc1cccc2cccnc12`, the half-maximal activity concentration (AC50) was 3.45 µM (active).

On to `CC(C)(C)c1cc(O)ccc1O`, for which the half-maximal activity concentration (AC50) is 14 µM (active).

For `CC(C)c1ccc(CO)cc1`, the result was inactive.

Consider `CC(C)(C)CC(C)(C)c1ccc(O)cc1`, for which the AC50 is 30.9 µM (active).

In the case of `CCN1CCC2(CC1)COc1cc3c(cc12)N(C(=O)c1ccc(-c2ccc(-c4nnc(C)o4)cc2C)cc1)CC3`, the half-maximal activity concentration (AC50) is 12.5 µM (active).

`O=Cc1cccc(Oc2ccccc2)c1`: the result was inactive.

`Cc1ccccc1N`: the outcome was inactive.

For `O=C(O)C(Cl)(Cl)Cl`, the result was inactive.

As for `O=c1[nH]c(=O)[nH]c(=O)[nH]1`, the outcome was inactive.

On to `CCC(C)(C)c1ccc(O)c(C(C)(C)CC)c1`, for which the AC50 is 31.4 µM (active).

Take `CCOP(=S)(OCC)SCCS(=O)(=O)CC`: the outcome was inactive.

As for `Nc1ncc([N+](=O)[O-])s1`, the outcome was inactive.

As to `O=C(O)C(F)(F)C(F)(F)C(F)(F)C(F)(F)C(F)(F)C(F)(F)C(F)(F)C(F)(F)C(F)(F)C(F)(F)F`, the AC50 was 12.3 µM (active) and 2.33 µM (active) and 1.73 µM (active).

For `NC(=O)O`, the result was inactive.

Consider `COP(=S)(OC)Oc1ccc(S(=O)(=O)N(C)C)cc1`, for which the result was inactive.

For the molecule `COC[C@H](C)N(C(=O)CCl)c1c(C)csc1C`, the result was inactive.

In the case of `Nc1ccc(-c2ccc(N)c(Cl)c2)cc1Cl`, the result was inactive.
